The text below walks through data of PubChem BioAssay (Tox21).

Active and inactive are the calls of the source. Calls come from the whole dose curve; as a rule, active = well fitted curve in the direction sought with a large enough effect in the repeat runs; inconclusive = weak or mixed curves; inactive = flat fitted curve, though single readings scatter.
% is set by controls: 0 for no effect and ±100 for the full control effect.

A short description of the test: qHTS assay to test for compound auto fluorescence at 590 nm (red) in HepG2 cells (AID 720674). Particulars: HepG2 autofluorescence, red 540/590 nm, 1 h; series mostly up to 91.3 µM; fluorescence, relative to Rose Bengal: at the top concentration. An excerpt:
U.S. Tox21 Program National Center for Advancing Translational Sciences [NCATS] NIH Chemical Genomics Center [NCGC] U.S. Environmental Protection Agency [EPA] National Institutes of Environmental Health Sciences [NIEHS] National Toxicology Program [NTP] U.S. Food and Drug Administration [FDA] Tox21 Assay Overview: Compound auto fluorescence often interferes with screening of the compound library against various biological targets and signaling pathways. Some of these compounds may have fluorophoric properties. Such properties may interfere with the assay outputs resulting in false positives and/or negatives. To decrease such complications and ensure the compound activities are relevant in terms of biological response, the Tox21 10K compound library was screened for auto fluorescence. From the fluorophores used as reporter signals in our screening assays, the auto fluorescence equivalencies of compounds against three fluorophores have been evaluated: Triamterene, Fluorescein and Rose Bengal sodium for blue, green and red fluorescence, respectively. The fluorescence intensities were measured using Excitation/Emission wavelengths at 405/460nm, 485/535nm and 540/590nm for blue, green and red labels, respectively. This assay includes the red fluorescence data.
Tox21 Assay Protocol Summary: 2,000 HepG2 cells in 5 uL of culture medium (MEM containing 10% FBS) per well were dispensed into black wall/clear bottom 1536-well plates using a Multidrop Combi Dispenser (ThermoFisher Scientific, Waltham, MA). The assay plates were incubated overnight at 37 C to allow cell attachment to the well bottom, followed by the transfer of 23 nL compound or DMSO vehicle by a pintool work station (Kalypsys , San Diego, CA). After the assay plates were incubated for 1 hr at 37 C and 5% CO2, fluorescence intensities in the assay plates were measured by an Envision (PerkinElmer, Shelton, CT) plate reader using three labels for measuring blue, green and red fluorescence at […] 460, 535 and 590 nm respectively.
Background: In qHTS, concentration-response curves come from the screen itself.
As to `CCOc1ccc2nc(N)sc2c1`, the “fluorescence, relative to Rose Bengal” value is 0.152% (inactive).
On the same count and under the same terms, in the case of `CCOC(=O)CS` it was 0.279% [at 95.7 µM] (inactive); in that of `Cc1cccc(C)c1NC(=O)CN1CCCCCC1`, -0.305% [at 46 µM] (inactive); in that of `CCOc1ccc(NS(=O)(=O)c2ccc(N)cc2)nn1`, 0.11% [at 46 µM] (inactive).
For `CCN(CC)CC1CCCCN1CC(=O)N1c2ccccc2C(=O)Nc2cccnc21` (stereo not given), the “fluorescence, relative to Rose Bengal” value is -0.453% [at 46 µM] (inactive).
Same read-out and setting: to `CN1CCN(C2=Nc3cc(F)ccc3Cc3ccccc32)CC1` belongs -0.171% [at 46 µM] (inactive); to `CC1=C2[C@H](/C=C(\C)C(=O)O)CC[C@@H](C)[C@H]2CC1`, -0.0245% [at 95.7 µM] (inactive); to `COc1cc(C)ccc1C(C)C`, 0.0389% (inactive).
As for `CCc1cc(Cl)c(OC)c(C(=O)NC[C@@H]2CCCN2CC)c1O`, the compound was called inactive.
On to `O=Cc1ccc(F)c(Br)c1`, for which the “fluorescence, relative to Rose Bengal” value was -0.115% (inactive).
The same measure, in the same setting: to `CCN[C@H]1CN(CCCOC)S(=O)(=O)c2sc(S(N)(=O)=O)cc21` belongs -0.145% [at 18.6 µM] (inactive); to `CC1CN(c2ccccc2)NC1=O` (stereo not given), 0.154% (inactive); to `O=C1CCCCC1C1CCCCC1` (stereo not given), 0.005% (inactive).
For `O=c1[nH]cnc2c1ncn2[C@@H]1O[C@H](CO)[C@@H](O)[C@H]1O`, the “fluorescence, relative to Rose Bengal” value is 0.0832% [at 46 µM] (inactive).
Regarding `CCOC(=O)COc1ccc2c(c1)CC(NCC(O)c1cccc(Cl)c1)CC2` (stereo not given), the “fluorescence, relative to Rose Bengal” value was 0.282% (inactive).
Still for that read-out and setting: in the case of `O=C1N(c2ccccc2)c2ccccc2C1(Cc1ccncc1)Cc1ccncc1` it was -0.275% [at 46 µM] (inactive); in that of `Cc1nc(-c2ccccn2)ncc1C(=O)Nn1cc(C)c2cc(F)ccc21`, 0.209% (inactive); in that of `Cc1cc(NS(=O)(=O)c2ccc(N)cc2)nc(C)n1`, -0.0028% [at 46 µM] (inactive).
For `ClC(Cl)Cl`, the compound was called inactive.
As to `CC(C)S`, the “fluorescence, relative to Rose Bengal” value was 0.126% [at 95.7 µM] (inactive).
The same measure, in the same setting: to `CC(C)(C)C1CCCCC1=O` (stereo not given) belongs -0.0389% (inactive).
The same measure, in the same setting: to `Nc1ccc(Oc2ccc(N)c(N)c2)cc1` belongs 0.121% (inactive); to `O=C1CCCCCCCCCCC(=O)OCCO1`, 0.0025% (inactive).
In the case of `C=O`, the compound was classed as inactive.
As for `O=C(O[C@@H](C(=O)O)[C@@H](OC(=O)c1ccccc1)C(=O)O)c1ccccc1`, the “fluorescence, relative to Rose Bengal” value was -0.0159% [at 95.7 µM] (inactive).
Turning to `Cc1ccc(C(C)C)cc1O`, the “fluorescence, relative to Rose Bengal” value was 0.344% (inactive).
With `Cc1c(C(=O)NCCO)[n+](=O)c2ccccc2n1[O-]`, the “fluorescence, relative to Rose Bengal” value was 0.445% [at 46 µM] (inactive).
Turning to `O=C(O)C(=O)Cc1c[nH]c2ccccc12`, the “fluorescence, relative to Rose Bengal” value was -0.371% (inactive).
Regarding `Cc1cc(S(=O)(=O)O)c(N)cc1Cl`, the “fluorescence, relative to Rose Bengal” value was 0.0942% (inactive).
Turning to `CN(CCCN1c2ccccc2CCc2ccccc21)CC(=O)c1ccc(Cl)cc1`, the “fluorescence, relative to Rose Bengal” value was 0.192% [at 46 µM] (inactive).
On the same count and under the same terms, to `FC(F)(F)c1ccccc1` belongs -0.201% (inactive); to `O=C1Nc2ccc([N+](=O)[O-])cc2C1=O`, -0.227% (inactive).
On to `NCCC(O)(P(=O)(O)O)P(=O)(O)O`, for which the “fluorescence, relative to Rose Bengal” value is -0.0289% [at 46 µM] (inactive).
With `O=C1CCN(c2ccccc2)N1`, the “fluorescence, relative to Rose Bengal” value is -0.306% (inactive).
The same measure, in the same setting: to `CC(=O)OC(C)OC(C)=O` belongs 0.137% [at 95.7 µM] (inactive).
For the compound `COc1ccccc1N1CCN(CCCNc2cc(=O)n(C)c(=O)n2C)CC1`, the compound was classed as inactive.
Consider `CC(C)=CCCC(C)CCOC=O` (stereo not given), for which the “fluorescence, relative to Rose Bengal” value is 0.0001% (inactive).
Same read-out and setting: to `CCCCNc1cc(C(=O)O)cc(S(N)(=O)=O)c1Oc1ccccc1` belongs -0.242% [at 18.6 µM] (inactive); to `CC(C)(C)c1cccc(O)c1`, -0.289% (inactive).
On the same count and under the same terms, in the case of `CCCNC(C)(C)COC(=O)c1ccccc1` it was 0.107% [at 46 µM] (inactive).
